Test results published in paper PMC11006913.
Changes are numbered by the printed parent chain.

Experiments:
Test in all cases: PBM; 200 nM protein, PBS
Settings in all cases: dsDNA, one strand shown
[1] = target: T1, VENTX (Homo sapiens, UniProt O95231 78-163, R121Q)
T1 sequence: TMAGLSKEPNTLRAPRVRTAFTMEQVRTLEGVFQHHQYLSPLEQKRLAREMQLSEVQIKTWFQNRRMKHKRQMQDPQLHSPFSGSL

[2] = target: HOXA4 (Homo sapiens, UniProt Q00056 201-287, W262R)
[3] = target: HOXA7 (Homo sapiens, UniProt P31268 116-202)
[4] = target: ALX4 (Homo sapiens, UniProt Q9H161 200-286)
Sequence of ALX4 (Q9H161 200-286): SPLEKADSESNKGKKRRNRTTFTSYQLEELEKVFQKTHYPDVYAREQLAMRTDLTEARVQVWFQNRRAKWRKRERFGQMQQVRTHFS

[5] = target: PRRX1 (Homo sapiens, UniProt P54821 80-166, F113S)
Sequence of PRRX1 (Homo sapiens, UniProt P54821 80-166, F113S) (P54821 80-166 F113S): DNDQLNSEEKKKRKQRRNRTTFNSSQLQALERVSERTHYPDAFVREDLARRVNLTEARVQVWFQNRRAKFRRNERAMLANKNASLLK

[6] = target: T2, VENTX (Homo sapiens, UniProt O95231 78-163, Y115F)
T2 sequence: T1 sequence with Y38F, Q44R

[7] = target: HOXB6 (Homo sapiens, UniProt P17509 132-218, K202E)
Sequence of HOXB6 (P17509 132-218 K202E): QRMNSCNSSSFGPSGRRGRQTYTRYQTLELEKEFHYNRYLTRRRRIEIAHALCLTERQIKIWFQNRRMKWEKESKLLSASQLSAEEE

[8] = target: HOXA2 (Homo sapiens, UniProt O43364 129-215, R185T)
Sequence of HOXA2 (Homo sapiens, UniProt O43364 129-215, R185T) (O43364 129-215 R185T): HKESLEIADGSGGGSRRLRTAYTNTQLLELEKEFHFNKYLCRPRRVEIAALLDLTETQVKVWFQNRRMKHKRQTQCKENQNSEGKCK

[9] = target: HOXA4 (Homo sapiens, UniProt Q00056 201-287, R217L)
Sequence of HOXA4 (Homo sapiens, UniProt Q00056 201-287, R217L) (Q00056 201-287 R217L): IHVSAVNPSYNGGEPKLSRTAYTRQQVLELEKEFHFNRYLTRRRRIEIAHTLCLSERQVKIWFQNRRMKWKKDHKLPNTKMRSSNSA

[10] = target: HOXB4 (Homo sapiens, UniProt P17483 148-234, V174I)
Sequence of HOXB4 (P17483 148-234 V174I): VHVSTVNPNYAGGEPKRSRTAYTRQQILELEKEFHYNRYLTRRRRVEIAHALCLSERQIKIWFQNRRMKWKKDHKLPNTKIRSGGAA

[11] = target: T3, PAX4 (Homo sapiens, UniProt O43316 9-242, R200Q)
T3 sequence: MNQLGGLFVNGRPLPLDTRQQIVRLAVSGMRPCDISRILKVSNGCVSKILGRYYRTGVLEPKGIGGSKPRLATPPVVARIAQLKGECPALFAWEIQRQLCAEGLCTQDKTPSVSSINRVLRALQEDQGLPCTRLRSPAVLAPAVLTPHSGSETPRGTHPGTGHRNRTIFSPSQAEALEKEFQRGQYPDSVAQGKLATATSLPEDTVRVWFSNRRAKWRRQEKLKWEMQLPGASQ

[12] = target: HOXA2 (Homo sapiens, UniProt O43364 129-215, R185K)
Sequence of HOXA2 (Homo sapiens, UniProt O43364 129-215, R185K) (O43364 129-215 R185K): as the sequence (O43364 129-215 R185T) above, with T57K counted along it

[13] = target: HOXA4 (Homo sapiens, UniProt Q00056 201-287)
Sequence of HOXA4 (Homo sapiens, UniProt Q00056 201-287) (Q00056 201-287): as the sequence (Q00056 201-287 R217L) above, with L17R counted along it

[14] = target: MSX2 (Homo sapiens, UniProt P35548 130-214)
Sequence of MSX2 (Homo sapiens, UniProt P35548 130-214) (P35548 130-214): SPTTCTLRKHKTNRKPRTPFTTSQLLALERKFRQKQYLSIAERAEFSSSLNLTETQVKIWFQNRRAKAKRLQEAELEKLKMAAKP

[15] = target: MSX2 (Homo sapiens, UniProt P35548 130-214, F161Y)
Sequence of MSX2 (Homo sapiens, UniProt P35548 130-214, F161Y) (P35548 130-214 F161Y): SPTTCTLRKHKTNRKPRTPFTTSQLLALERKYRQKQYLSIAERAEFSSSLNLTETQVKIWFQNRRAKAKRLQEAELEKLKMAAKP

[16] = target: VAX1 (Homo sapiens, UniProt Q5SQQ9 86-172, T142I)
Sequence of VAX1 (Homo sapiens, UniProt Q5SQQ9 86-172, T142I) (Q5SQQ9 86-172 T142I): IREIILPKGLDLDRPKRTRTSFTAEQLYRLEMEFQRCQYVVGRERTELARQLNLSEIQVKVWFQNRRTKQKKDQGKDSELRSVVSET

[17] = target: HOXA7 (Homo sapiens, UniProt P31268 116-202, W177C)
Sequence of HOXA7 (Homo sapiens, UniProt P31268 116-202, W177C) (P31268 116-202 W177C): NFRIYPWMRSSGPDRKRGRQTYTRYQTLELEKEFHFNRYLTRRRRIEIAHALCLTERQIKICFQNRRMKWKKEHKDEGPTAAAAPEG

[18] = target: HOXA4 (Homo sapiens, UniProt Q00056 201-287, W262F)
Sequence of HOXA4 (Homo sapiens, UniProt Q00056 201-287, W262F) (Q00056 201-287 W262F): as the sequence (Q00056 201-287 R217L) above, with L17R, W62F counted along it

[19] = target: PRRX1 (Homo sapiens, UniProt P54821 80-166)
Sequence of PRRX1 (Homo sapiens, UniProt P54821 80-166) (P54821 80-166): as the sequence (P54821 80-166 F113S) above, with S34F counted along it

[20] = target: VAX1 (Homo sapiens, UniProt Q5SQQ9 86-172, K157R)
Sequence of VAX1 (Homo sapiens, UniProt Q5SQQ9 86-172, K157R) (Q5SQQ9 86-172 K157R): as the sequence (Q5SQQ9 86-172 T142I) above, with I57T, K72R counted along it

Sequence of HOXA4 (Homo sapiens, UniProt Q00056 201-287, W262R) (Q00056 201-287 W262R): as the sequence (Q00056 201-287 R217L) above, with L17R, W62R counted along it
Sequence of HOXA7 (Homo sapiens, UniProt P31268 116-202) (P31268 116-202): as the sequence (P31268 116-202 W177C) above, with C62W counted along it

Sequence	binding signal [1]	binding signal [2]	binding signal [3]	binding signal [4]	binding signal [5]	binding signal [6]	binding signal [7]	binding signal [8]	binding signal [9]	binding signal [10]	binding signal [11]	binding signal [12]	binding signal [13]	binding signal [14]	binding signal [15]	binding signal [16]	binding signal [17]	binding signal [18]	binding signal [19]	binding signal [20]
GCAATTAA	12.2 upbm affinity estimate (log intensity, higher = more binding, comparable within an allelic series)	10.6 upbm affinity estimate (log intensity, higher = more binding, comparable within an allelic series)	12.3 upbm affinity estimate (log intensity, higher = more binding, comparable within an allelic series)	13.8 upbm affinity estimate (log intensity, higher = more binding, comparable within an allelic series)	11.1 upbm affinity estimate (log intensity, higher = more binding, comparable within an allelic series)	11.9 upbm affinity estimate (log intensity, higher = more binding, comparable within an allelic series)	10.1 upbm affinity estimate (log intensity, higher = more binding, comparable within an allelic series)	13.2 upbm affinity estimate (log intensity, higher = more binding, comparable within an allelic series)	12.4 upbm affinity estimate (log intensity, higher = more binding, comparable within an allelic series)	13.9 upbm affinity estimate (log intensity, higher = more binding, comparable within an allelic series)	12 upbm affinity estimate (log intensity, higher = more binding, comparable within an allelic series)	13.4 upbm affinity estimate (log intensity, higher = more binding, comparable within an allelic series)	13.9 upbm affinity estimate (log intensity, higher = more binding, comparable within an allelic series)	14.1 upbm affinity estimate (log intensity, higher = more binding, comparable within an allelic series)	13.7 upbm affinity estimate (log intensity, higher = more binding, comparable within an allelic series)	13.2 upbm affinity estimate (log intensity, higher = more binding, comparable within an allelic series)	8.72 upbm affinity estimate (log intensity, higher = more binding, comparable within an allelic series)	11.8 upbm affinity estimate (log intensity, higher = more binding, comparable within an allelic series)	13.2 upbm affinity estimate (log intensity, higher = more binding, comparable within an allelic series)	12.9 upbm affinity estimate (log intensity, higher = more binding, comparable within an allelic series)
AATAATTA	12 upbm affinity estimate (log intensity, higher = more binding, comparable within an allelic series)	10.9 upbm affinity estimate (log intensity, higher = more binding, comparable within an allelic series)	11.9 upbm affinity estimate (log intensity, higher = more binding, comparable within an allelic series)	14.2 upbm affinity estimate (log intensity, higher = more binding, comparable within an allelic series)	11.7 upbm affinity estimate (log intensity, higher = more binding, comparable within an allelic series)	11.8 upbm affinity estimate (log intensity, higher = more binding, comparable within an allelic series)	10.2 upbm affinity estimate (log intensity, higher = more binding, comparable within an allelic series)	13.5 upbm affinity estimate (log intensity, higher = more binding, comparable within an allelic series)	12.7 upbm affinity estimate (log intensity, higher = more binding, comparable within an allelic series)	14.2 upbm affinity estimate (log intensity, higher = more binding, comparable within an allelic series)	12.2 upbm affinity estimate (log intensity, higher = more binding, comparable within an allelic series)	13.6 upbm affinity estimate (log intensity, higher = more binding, comparable within an allelic series)	14.2 upbm affinity estimate (log intensity, higher = more binding, comparable within an allelic series)	14 upbm affinity estimate (log intensity, higher = more binding, comparable within an allelic series)	13.6 upbm affinity estimate (log intensity, higher = more binding, comparable within an allelic series)	13.4 upbm affinity estimate (log intensity, higher = more binding, comparable within an allelic series)	9.07 upbm affinity estimate (log intensity, higher = more binding, comparable within an allelic series)	12.2 upbm affinity estimate (log intensity, higher = more binding, comparable within an allelic series)	13.5 upbm affinity estimate (log intensity, higher = more binding, comparable within an allelic series)	13.4 upbm affinity estimate (log intensity, higher = more binding, comparable within an allelic series)
ATTAATTA	12.8 upbm affinity estimate (log intensity, higher = more binding, comparable within an allelic series)	11.1 upbm affinity estimate (log intensity, higher = more binding, comparable within an allelic series)	12.6 upbm affinity estimate (log intensity, higher = more binding, comparable within an allelic series)	14.7 upbm affinity estimate (log intensity, higher = more binding, comparable within an allelic series)	12.2 upbm affinity estimate (log intensity, higher = more binding, comparable within an allelic series)	12.5 upbm affinity estimate (log intensity, higher = more binding, comparable within an allelic series)	10.4 upbm affinity estimate (log intensity, higher = more binding, comparable within an allelic series)	14 upbm affinity estimate (log intensity, higher = more binding, comparable within an allelic series)	13.4 upbm affinity estimate (log intensity, higher = more binding, comparable within an allelic series)	14.4 upbm affinity estimate (log intensity, higher = more binding, comparable within an allelic series)	12.8 upbm affinity estimate (log intensity, higher = more binding, comparable within an allelic series)	14 upbm affinity estimate (log intensity, higher = more binding, comparable within an allelic series)	14.4 upbm affinity estimate (log intensity, higher = more binding, comparable within an allelic series)	14.2 upbm affinity estimate (log intensity, higher = more binding, comparable within an allelic series)	13.8 upbm affinity estimate (log intensity, higher = more binding, comparable within an allelic series)	13.9 upbm affinity estimate (log intensity, higher = more binding, comparable within an allelic series)	9.01 upbm affinity estimate (log intensity, higher = more binding, comparable within an allelic series)	13.1 upbm affinity estimate (log intensity, higher = more binding, comparable within an allelic series)	13.8 upbm affinity estimate (log intensity, higher = more binding, comparable within an allelic series)	13.8 upbm affinity estimate (log intensity, higher = more binding, comparable within an allelic series)
ATTAATTG	12.2 upbm affinity estimate (log intensity, higher = more binding, comparable within an allelic series)	10.7 upbm affinity estimate (log intensity, higher = more binding, comparable within an allelic series)	12 upbm affinity estimate (log intensity, higher = more binding, comparable within an allelic series)	14.2 upbm affinity estimate (log intensity, higher = more binding, comparable within an allelic series)	11.4 upbm affinity estimate (log intensity, higher = more binding, comparable within an allelic series)	11.9 upbm affinity estimate (log intensity, higher = more binding, comparable within an allelic series)	10.1 upbm affinity estimate (log intensity, higher = more binding, comparable within an allelic series)	13.3 upbm affinity estimate (log intensity, higher = more binding, comparable within an allelic series)	12.5 upbm affinity estimate (log intensity, higher = more binding, comparable within an allelic series)	14.2 upbm affinity estimate (log intensity, higher = more binding, comparable within an allelic series)	12.2 upbm affinity estimate (log intensity, higher = more binding, comparable within an allelic series)	13.5 upbm affinity estimate (log intensity, higher = more binding, comparable within an allelic series)	14 upbm affinity estimate (log intensity, higher = more binding, comparable within an allelic series)	14 upbm affinity estimate (log intensity, higher = more binding, comparable within an allelic series)	13.7 upbm affinity estimate (log intensity, higher = more binding, comparable within an allelic series)	12.9 upbm affinity estimate (log intensity, higher = more binding, comparable within an allelic series)	8.87 upbm affinity estimate (log intensity, higher = more binding, comparable within an allelic series)	11.8 upbm affinity estimate (log intensity, higher = more binding, comparable within an allelic series)	13.4 upbm affinity estimate (log intensity, higher = more binding, comparable within an allelic series)	12.9 upbm affinity estimate (log intensity, higher = more binding, comparable within an allelic series)
